# The list is a sample of the results. The true hit rate is not given. A number with no mark means an inactive call.
# B1: HHH_b1_08438_000000177_dldesign_0_cycle1_af2pred_0001 (protein)
# chain: GGSGGSAEEEVEKLIEEAKNNPDKEKAEELLSRALKLADAAGNVDLRSKTMNALFDVLGGSGGSG
# B2: HHH_b1_01197_000000280_dldesign_0_cycle1_af2pred_0001 (protein)
# chain: GGSGGSGKSSEIDKLLNEVLKLGKEEEYLKIMSLKMDYLETGDEEIFKEAKELAKKVIGGSGGSG
# B3: HHH_b2_07220_000000120_dldesign_0_cycle1_af2pred_0001 (protein)
# chain: SGGSEESKKLVEETIKKAKKLVEEGNPLEAKILLRKTLLDLSELGDDEGFSKLSKFLDEIEGGSG
# B4: HHH_b1_00135_000000286_dldesign_0_cycle1_af2pred_0001 (protein)
# chain: SGGSLAVETAKEYLEMVKSYAEEGDKEEAQFFADIIKLLAESENNPELKKIYEEAKKIVEEGGSG
# B5: HHH_b1_08653_000000138_dldesign_0_cycle1_af2pred_0001 (protein)
# chain: GSGGSGASLAAEDILRAMRQFARAGKPEAVRDLAKKGIKIMTEAGRPDEAKRIEEELARLGGSGG
# B6: HHH_b1_02099_000000008_dldesign_0_cycle1_af2pred_0001 (protein)
# chain: SGGSMEELDECARLLNELAHAIEEGNKEKFEELYKKARELIEKLGDEALLKALDELEEAFYGGSG
# B7: ac710d00df0a15e663fb636f306744b3_0001_1_000000013_dldesign_0_cycle1_af2pred_0001 (protein)
# chain: GIRERAREMAKKHGVSDEELQPVIDLVEKMRAEGKSIEEIARELGEKLAETGNKAYACVLEALAE
# Biological target: Flpp3
# Experiment: yeast display titration
row,Binder,apparent Kd [µM]
1,B1,> 11.6
2,B2,> 5.39
3,B3,> 4.46
4,B4,> 7.9
5,B5,> 134
6,B6,> 0.105
7,B7,> 0.105

# — PMC12723454
